# Measurements from the supplement of paper PMC4683952.
# Structures can show the parent of a compound that is named as a salt. Hit rate of the full screen: of about 1,200 compounds, about 50 (4%) showed activity. Cut-off read from the data, not from the text of the source: all actives reach 1.3 or more but so do some inactives. The full list was thinned out, with actives kept by preference.
# System: Lgr5 (MarsCy1-Lgr5-EGFP, U2OS)
# Assay: cell-surface Lgr5 expression (SCi1 fluorescence, background-subtracted) relative to WT DMSO (fold of DMSO control); higher = more Lgr5 at the plasma membrane, active = hit call of the paper
# Settings: U2OS MarsCy1-Lgr5-EGFP stable; treatment time: overnight; 16 µM; library: Johns Hopkins Clinical Compound Library
row,SMILES,cell-surface Lgr5 expression
1,COc1ccc2[nH]c([S+]([O-])Cc3ncc(C)c(OC)c3C)nc2n1 (stereo unspecified) [Tenatoprazole],1.17 (inactive)
2,[I-].[Na+] [Sodium iodide],1.13 (inactive)
3,"C[C@@H](C1=C(CCN(C)C)Cc2ccccc21)c1ccccn1 [Dimethindene (S, +) maleate]",1.32 (inactive)
4,CCCCCCCCCCCCN [Dodecylamine],0.823 (inactive)
5,C[N+](C)(CCOc1ccccc1)Cc1ccccc1.O=C([O-])c1cc2ccccc2cc1O [Bephenium hydroxy-naphthoate],1.05 (inactive)
6,CCCCCCCCCCCC[N+](C)(C)Cc1ccccc1,0.391 (inactive)
7,Cc1cc(C(C)(C)CC(C)(C)C)ccc1OCCOCC[N+](C)(C)Cc1ccccc1 [Methylbenzethonium chloride],1.67 (active)
8,CC(=O)SCC(Cc1ccccc1)C(=O)NCC(=O)OCc1ccccc1 (stereo unspecified) [Racecadotril],1.24 (inactive)
9,N.O=C(O)CC(O)(CC(=O)O)C(=O)O.[Fe+3] [Ferric ammonium citrate],1.06 (inactive)
10,N=C(N)N [Guanidine hydrochloride],0.767 (inactive)
11,O.O.O.O.O.O.O.O=S(=O)([O-])[O-].[Mg+2] [Magnesium sulfate],1.04 (inactive)
12,C=CC1=C(C(=O)O)N2C(=O)[C@@H](NC(=O)/C(=N\O)c3csc(N)n3)[C@H]2SC1 [Cefdinir],1.06 (inactive)
13,O=C(O[C@@H]1Cc2c(O)cc(O)cc2O[C@@H]1c1ccc(O)c(O)c1)c1cc(O)c(O)c(O)c1 [Epicatechin gallate (-)],1.14 (inactive)
14,"C[C@](N)(Cc1ccc(O)c(O)c1)C(=O)O [Methyl-DOPA (alpha-methyl-L-beta-3,4-dihydroxyphenylalanine)]",0.929 (inactive)
15,"N[C@@H](Cc1ccc(O)c(O)c1)C(=O)O [Levodopa (L-beta-3,4-Dihydroxyphenylananine)]",0.449 (inactive)
16,NCCc1ccc(O)c(O)c1 [3-hydroxytyramine (Dopamine)],1.43 (active)
17,NCCc1ccc(O)c(O)c1 [Dopamine (3-Hydroxytyramine hydrochloride)],1.51 (active)
18,CC(=O)N[C@@H](CCC(N)=O)C(=O)O [Aceglutamide (N-acetyl-L-glutamine)],1.2 (inactive)
19,CN1CC(O)C2=C/C(=N/NC(N)=O)C(=O)C=C21 (stereo unspecified) [Carbazochrome (Adrenochrome semicarbazone)],1.16 (inactive)

row,SMILES,cell-surface Lgr5 expression
1,Cc1cc(N)c2ccccc2c1O [Vitamin K5 hydrochloride],0.778 (inactive)
2,O=P([O-])(O)O.[K+] [Potassium phosphate monobasic],1.24 (inactive)
3,C[C@@H]1C[C@H]2[C@@H]3C[C@H](F)C4=CC(=O)C=C[C@]4(C)[C@@]3(F)[C@@H](O)C[C@]2(C)[C@@]1(O)C(=O)COC(=O)C(C)(C)C [Flumethasone pivalate],1.37 (active)
4,C[C@@H]1C[C@H]2[C@@H]3C[C@H](F)C4=CC(=O)C=C[C@]4(C)[C@@]3(F)[C@@H](O)C[C@]2(C)[C@@]1(O)C(=O)CO [Flumethasone],1.48 (active)
5,[Ca+2].[OH-].[OH-] [Calcium hydroxide],1.1 (inactive)
6,O.O=C([O-])CN(CCN(CC(=O)[O-])CC(=O)[O-])CC(=O)[O-].[Ca+2].[Na+].[Na+] [Edetate calcium disodium (Calcium disodium versenate)],0.981 (inactive)
7,O.O=C([O-])CN(CCN(CC(=O)[O-])CC(=O)[O-])CC(=O)[O-].[Ca+2].[Na+].[Na+],1 (inactive)
8,Cc1cc2nc3ccc(N(C)C)cc3[s+]c2cc1N [Tolonium chloride (Toluidine blue O)],1.15 (inactive)
9,c1ccc(-c2ccc(C(c3ccccc3)n3ccnc3)cc2)cc1 (stereo unspecified) [Bifonazole],1.04 (inactive)
10,[Fe+3].[Fe+3].[O-2].[O-2].[O-2].[O-2].[Zn+2] [Calamine],0.886 (inactive)
11,Cc1ncc(CSSCc2cnc(C)c(O)c2CO)c(CO)c1O [Pyrithioxin],1.16 (inactive)
12,CN(C)CCOC(C)(c1ccccc1)c1ccc(Cl)cc1 (stereo unspecified) [Chlorphenoxamine hydrochloride],1.15 (inactive)
13,O=C([O-])C(O)C(O)C(=O)[O-].[K+].[Na+] (stereo unspecified) [Potassium sodium tartrate tetrahydrate],1.1 (inactive)
14,O=CC(O)C(O)C(O)C(O)CO (stereo unspecified) [Glucose (D)],1.02 (inactive)
15,O=C[C@H](O)[C@@H](O)[C@H](O)[C@H](O)C(=O)[O-].[Na+] [Sodium glucuronate (D-Glucuronic acid)],1.32 (active)
16,"Cc1ccc2c(Br)cc(Br)c(O)c2n1 [Broquinaldol (5,7-dibromo-8-hydroxy-quinaldine)]",1.1 (inactive)
17,Cc1ccc(/C(=C\CN2CCCC2)c2cccc(/C=C/C(=O)O)n2)cc1 [Acrivastine],1.15 (inactive)
18,N[C@@H](C(=O)N[C@@H]1C(=O)N2C(C(=O)O)=C(Cl)CC[C@H]12)c1ccccc1 [Loracarbef],0.67 (inactive)
19,CCCCN(CCCC)CCCOC(=O)c1ccc(N)cc1 [Butacaine],1.62 (active)

row,SMILES,cell-surface Lgr5 expression
1,CCCCOC(=O)c1ccc(N)cc1 [Butamben (n-butyl p aminobenzoate)],1 (inactive)
2,CCN(CC)CCOC(=O)c1ccc(N)cc1 [Procaine hydrochloride],0.937 (inactive)
3,Cc1ncc(COP(=O)(O)O)c(C=O)c1O [Pyridoxal-5-phosphate],0.951 (inactive)
4,CCCCn1c(=O)c2c(ncn2CC(C)=O)n(CCCC)c1=O [Denbufylline],1.44 (inactive)
5,C[C@@H](O[C@H]1OCCN(Cc2n[nH]c(=O)[nH]2)[C@H]1c1ccc(F)cc1)c1cc(C(F)(F)F)cc(C(F)(F)F)c1 [Aprepitant],1.01 (inactive)
6,Cn1c(NCCN(CCO)CCCc2ccc([N+](=O)[O-])cc2)cc(=O)n(C)c1=O [Nifekalant],0.923 (inactive)
7,[Cl-].[Cl-].[Cl-].[In+3] [Indium(III) chloride],0.736 (inactive)
8,CCN(CC)CC(=O)Nc1c(C)cccc1C [Lidocaine],1.19 (inactive)
9,Cc1cccc(C)c1NC(=O)C(C)N (stereo unspecified) [Tocainide hydrochloride],1.07 (inactive)
10,CC[N+](CC)(CC)CC(=O)Nc1c(C)cccc1C [Lidocaine N-ethyl bromide],1.39 (active)
11,O[C@@H]1[C@H](O)[C@@H](O)C=C[C@H]1O [Conduritol],1.03 (inactive)
12,O=C(O)c1cc(-c2ccccc2)nc2ccccc12 [Cinchophen (2-phenyl 4-quinoline carboxylic acid)],1.45 (active)
13,O=C(O)c1ccccc1I [2-Iodobenzoic acid],1.04 (inactive)
14,Nc1c2ccccc2nc2ccccc12 [Aminacrine (9-Aminoacridine)],0.26 (inactive)
15,O=C(O)c1cc(O)c(O)c(O)c1 [Gallic acid],0.979 (inactive)
16,O=C(Nc1ccccc1)c1cc(Cl)ccc1O [5-Chlorosalicylanilide],1.12 (inactive)
17,COC1=C(OC)C(=O)C(CCCCCCCCCCO)=C(C)C1=O [Idebenone],1.04 (inactive)
18,CC1(C)S[C@@H]2[C@H](NC(=O)COc3ccccc3)C(=O)N2[C@H]1C(=O)O.CN(C)[C@@H]1C(O)=C(C(=O)NCN2CCN(CCO)CC2)C(=O)[C@@]2(O)C(O)=C3C(=O)c4c(O)cccc4[C@@](C)(O)[C@H]3C[C@@H]12 [Penimepicycline],0.846 (inactive)
